The record followed here is PubChem BioAssay (NCI).

Each structure is given as a SMILES string. This is part of a sample that, as a whole, favours compounds with a hit. Of some 79,000 tested, about 15% had one in any assay. Calls of active or inactive are those of the source. Rule as the data show it: active = growth inhibition above about 70%; inactive = the rest.

A short description of the first assay: NCI Yeast Anticancer Drug Screen. Data for the rad50 strain (AID 155).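 Also: 0% = growth of vehicle-only cultures of the same strain.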 As to conditions: S. cerevisiae rad50 strain growth inhibition; at 5.0 µM (retest, dose inferred, filed as 0.5); hits give high values. The method, boiled down:
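Compounds were tested on a yeast strain with an engineered DNA damage repair alteration; the reported value is growth inhibition normalised to vehicle treatment.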
`COC(OC)(c1ccccc1)C(Br)Br`: the growth inhibition is -21% (inactive).
`Cc1ccc(S(=O)(=O)OCCc2ccc(Cl)cc2)cc1`: the growth inhibition is -10% (inactive).
Consider `O=C(CC(=O)c1ccncc1)c1ccccc1`, for which the growth inhibition was 7% (inactive).
Same read-out and setting: as for `CCN1CCC(O)(/C=C/c2ccccc2)C(C(=O)/C=C/c2ccccc2)C1` (stereo not given), the figure is 11% (inactive); as for `O=C(O)c1cc(Br)ccc1OCc1ccc(Cl)cc1`, -1% (inactive).
On to `Cc1ccc(C2COc3cc(O)c(O)cc3C2)cc1` (stereo not given), for which the growth inhibition is 29% (inactive).
Regarding `COC(=O)c1c2oc3c(C(=O)OC)cccc3nc-2cc(N)c1=O`, the growth inhibition is 0% (inactive).
On to `CC(=O)NCCN(C)C`, for which the growth inhibition was 2% (inactive).
For `N=c1scc(-c2ccccc2)n1/N=C/c1cccnc1`, the growth inhibition was 1% (inactive).
Take `C(=C/c1ccccc1)/C=N/Nc1ccccc1`: the growth inhibition was -139% (inactive).
Same read-out and setting: as for `OC(Cc1ccc(Br)cc1)CN1CCC(c2ccccc2)CC1` (stereo not given), the figure is 98% (active).
In the case of `O=C1C(Cl)=C(Nc2ccc(S(=O)(=O)O)cc2)C(=O)c2ccccc21`, the growth inhibition was 23% (inactive).
Regarding `CC1(CO)CCCC2(C)C3=C(CCCC3)CCC12` (stereo not given), the growth inhibition was -102% (inactive).
For the compound `Cc1cc2nc(CC(=O)c3ccc4ccccc4c3)c(=O)[nH]c2cc1C`, the growth inhibition was -43% (inactive).
Consider `CN(CCO)CCn1cnc2c1c(=O)n(C)c(=O)n2C`, for which the growth inhibition was -7% (inactive).
For `O=C1c2ccccc2CC(Br)c2ccccc21` (stereo not given), the growth inhibition is -2% (inactive).
For the compound `Cc1cccc2c(CBr)cc(=O)[nH]c12`, the growth inhibition is 7% (inactive).
Take `CC(=O)CC1CCC(=O)/C=C/C(=O)OC(CC(C)=O)CCC(=O)/C=C/C(=O)O1` (stereo not given): the growth inhibition was 20% (inactive).
For `CCN(CC)CC(O)c1c(-c2ccccc2)c(-c2ccccc2)c2n1CCC2` (stereo not given), the growth inhibition is -4% (inactive).
For the compound `CC1(C)CC[C@]2(C(=O)O)[C@H](O)C[C@]3(C)C(=CC[C@@H]4[C@@]5(C)CC[C@H](OC6OCC(O)C(O)C6OC6OCC(O)C(O)C6OC6OCC(O)C(O)C6O)C(C)(C)[C@@H]5CC[C@]43C)[C@@H]2C1` (stereo not given in full), the growth inhibition is 5% (inactive).
On to `Cc1ccc(NC(=O)/C(CC(=O)c2sc(Nc3ccc(Cl)c(Cl)c3)nc2C)=N\Nc2ccc([N+](=O)[O-])cc2[N+](=O)[O-])c(C)c1`, for which the growth inhibition is 1% (inactive).
In the case of `CC(=O)N=C1N(/C=C2\C(=O)Oc3ccccc3C2=O)C(=O)/C(=C/c2ccc(Cl)cc2Cl)N1C`, the growth inhibition is 1% (inactive).
The same measure, in the same setting: for `COC1OC2COC(c3ccccc3)OC2C(NC(=S)SCc2ccccc2)C1O` (stereo not given) the value was -3% (inactive).
On the same count and under the same terms, for `O=C(CCN1CCCCC1)N1CCc2c([nH]c3ccccc23)C1c1cccnc1` (stereo not given) the value was -8% (inactive); for `Cc1ccc(Sc2ccc(C)cc2[N+](=O)[O-])c([N+](=O)[O-])c1`, 33% (inactive); for `O=c1c2cc3ccccc3cc2c(=O)n2n1CC=CC2`, 8% (inactive).
As for `ClC(Cl)=C1C(=C(Cl)Cl)C(Cl)(Cl)C1(Cl)Cl`, the growth inhibition was 51% (inactive).
As to `Cc1c(C(=O)N(CCO)CCO)[n+](=O)c2ccccc2n1[O-]`, the growth inhibition is 5% (inactive).
Still for that read-out and setting: for `CN(C)c1cc(N(C)C)c2cc(-c3ccccc3)sc2n1` the value was 11% (inactive); for `O=C(Nc1ccccc1O)/C(Cl)=C/Cl`, -153% (inactive).
For `Cc1ccccc1SCc1nc2ccccc2c(C)[n+]1[O-]`, the growth inhibition was -3% (inactive).
As for `Oc1ccc2c(ccc3ccccc32)c1`, the growth inhibition is 1% (inactive).
As for `O=C1c2ccccc2C(=O)N1C(=NCc1ccccc1)c1ccccc1`, the growth inhibition is 7% (inactive).
On the same count and under the same terms, for `Cc1cc(Cl)cc2c1OCN(C)C2` the value was 0% (inactive); for `CC(C)C(=O)/C=C/c1ccc(Cl)cc1Cl`, -8% (inactive).
On the same count and under the same terms, for `CC(C)C(=O)c1ccc([N+](=O)[O-])o1` the value was 2% (inactive).
On the same count and under the same terms, as for `CSc1c(S(C)=O)c2ccccc2n1C` (stereo not given), the figure is 20% (inactive); as for `O=C(CCCCN1CCN2c3ccccc3CCC2C1)c1ccccc1` (stereo not given), -3% (inactive); as for `COC(=O)c1ccc(C)cc1CC1Cc2cc(C)ccc2C1=O` (stereo not given), 5% (inactive).
With `Cc1cc(Nc2ccc(N=Nc3ccc(O)c4ncccc34)cc2)nc(C)n1`, the growth inhibition was 1% (inactive).

Staying with this assay, now noted: S. cerevisiae rad50 strain growth inhibition; at 50.0 µM (retest, dose inferred, filed as 5.0); hits give high values.
`COC(OC)(c1ccccc1)C(Br)Br`: the growth inhibition was 50% (inactive).
Turning to `Cc1ccc(S(=O)(=O)OCCc2ccc(Cl)cc2)cc1`, the growth inhibition was -21% (inactive).
`O=C(CC(=O)c1ccncc1)c1ccccc1`: the growth inhibition was 96% (active).
For `CCN1CCC(O)(/C=C/c2ccccc2)C(C(=O)/C=C/c2ccccc2)C1` (stereo not given), the growth inhibition is 89% (active).
On to `O=C(O)c1cc(Br)ccc1OCc1ccc(Cl)cc1`, for which the growth inhibition was 28% (inactive).
`Cc1ccc(C2COc3cc(O)c(O)cc3C2)cc1` (stereo not given): the growth inhibition was 99% (active).
Still for that read-out and setting: for `COC(=O)c1c2oc3c(C(=O)OC)cccc3nc-2cc(N)c1=O` the value was 19% (inactive).
Regarding `CC(=O)NCCN(C)C`, the growth inhibition was -1% (inactive).
As for `N=c1scc(-c2ccccc2)n1/N=C/c1cccnc1`, the growth inhibition is 95% (active).
On the same count and under the same terms, for `C(=C/c1ccccc1)/C=N/Nc1ccccc1` the value was -112% (inactive); for `OC(Cc1ccc(Br)cc1)CN1CCC(c2ccccc2)CC1` (stereo not given), 98% (active); for `O=C1C(Cl)=C(Nc2ccc(S(=O)(=O)O)cc2)C(=O)c2ccccc21`, 99% (active).
The same measure, in the same setting: for `CC1(CO)CCCC2(C)C3=C(CCCC3)CCC12` (stereo not given) the value was 94% (active).
On to `Cc1cc2nc(CC(=O)c3ccc4ccccc4c3)c(=O)[nH]c2cc1C`, for which the growth inhibition is -24% (inactive).
`CN(CCO)CCn1cnc2c1c(=O)n(C)c(=O)n2C`: the growth inhibition is 5% (inactive).
Same read-out and setting: as for `O=C1c2ccccc2CC(Br)c2ccccc21` (stereo not given), the figure is 97% (active).
For `Cc1cccc2c(CBr)cc(=O)[nH]c12`, the growth inhibition was 91% (active).
For the compound `CC(=O)CC1CCC(=O)/C=C/C(=O)OC(CC(C)=O)CCC(=O)/C=C/C(=O)O1` (stereo not given), the growth inhibition is 38% (inactive).
As for `CCN(CC)CC(O)c1c(-c2ccccc2)c(-c2ccccc2)c2n1CCC2` (stereo not given), the growth inhibition was 92% (active).
In the case of `CC1(C)CC[C@]2(C(=O)O)[C@H](O)C[C@]3(C)C(=CC[C@@H]4[C@@]5(C)CC[C@H](OC6OCC(O)C(O)C6OC6OCC(O)C(O)C6OC6OCC(O)C(O)C6O)C(C)(C)[C@@H]5CC[C@]43C)[C@@H]2C1` (stereo not given in full), the growth inhibition was 7% (inactive).
As for `Cc1ccc(NC(=O)/C(CC(=O)c2sc(Nc3ccc(Cl)c(Cl)c3)nc2C)=N\Nc2ccc([N+](=O)[O-])cc2[N+](=O)[O-])c(C)c1`, the growth inhibition is 97% (active).
`CC(=O)N=C1N(/C=C2\C(=O)Oc3ccccc3C2=O)C(=O)/C(=C/c2ccc(Cl)cc2Cl)N1C`: the growth inhibition was 92% (active).
For `COC1OC2COC(c3ccccc3)OC2C(NC(=S)SCc2ccccc2)C1O` (stereo not given), the growth inhibition is 98% (active).
The same measure, in the same setting: for `O=C(CCN1CCCCC1)N1CCc2c([nH]c3ccccc23)C1c1cccnc1` (stereo not given) the value was 8% (inactive); for `Cc1ccc(Sc2ccc(C)cc2[N+](=O)[O-])c([N+](=O)[O-])c1`, 40% (inactive); for `O=c1c2cc3ccccc3cc2c(=O)n2n1CC=CC2`, 39% (inactive).
In the case of `ClC(Cl)=C1C(=C(Cl)Cl)C(Cl)(Cl)C1(Cl)Cl`, the growth inhibition was 98% (active).
As to `Cc1c(C(=O)N(CCO)CCO)[n+](=O)c2ccccc2n1[O-]`, the growth inhibition was 3% (inactive).
Same read-out and setting: for `CN(C)c1cc(N(C)C)c2cc(-c3ccccc3)sc2n1` the value was 98% (active); for `O=C(Nc1ccccc1O)/C(Cl)=C/Cl`, 95% (active); for `Cc1ccccc1SCc1nc2ccccc2c(C)[n+]1[O-]`, 73% (active).
On to `Oc1ccc2c(ccc3ccccc32)c1`, for which the growth inhibition was 98% (active).
Take `O=C1c2ccccc2C(=O)N1C(=NCc1ccccc1)c1ccccc1`: the growth inhibition was 70% (active).
In the case of `Cc1cc(Cl)cc2c1OCN(C)C2`, the growth inhibition is 93% (active).
Take `CC(C)C(=O)/C=C/c1ccc(Cl)cc1Cl`: the growth inhibition was 46% (inactive).
As to `CC(C)C(=O)c1ccc([N+](=O)[O-])o1`, the growth inhibition is 97% (active).
In the case of `CSc1c(S(C)=O)c2ccccc2n1C` (stereo not given), the growth inhibition is 17% (inactive).
Turning to `O=C(CCCCN1CCN2c3ccccc3CCC2C1)c1ccccc1` (stereo not given), the growth inhibition was 51% (inactive).
Consider `COC(=O)c1ccc(C)cc1CC1Cc2cc(C)ccc2C1=O` (stereo not given), for which the growth inhibition was 54% (inactive).
For `Cc1cc(Nc2ccc(N=Nc3ccc(O)c4ncccc34)cc2)nc(C)n1`, the growth inhibition was 31% (inactive).
